# Assay outcomes (PubChem)
# Coupling enz: coupling enzyme interference in Giardia aldolase counter-screen. coupling enzyme system counterscreen, AmpLite Red fluorescence. activity change, negative = inhibition, % at 58.2 µM, hits read low. hit rate 0.67% among 290,000. AID 2472; in the data active = activity change below about -30%
#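 Final compound at 57.5 uM, incubated 10 min at RT with coupling enzyme reagent (glyceraldehyde-3-phosphate), then 20 min with substrate and AmpLite Red detection. Fluorescence read at 525/598 nm; tests interference with the coupling assay, not aldolase inhibition.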
# USP1-UAF1 inh: inhibitors of human USP1/UAF1 deubiquitinase; hit rate 0.23% among 390,000; Potency, µM (series often up to 57.1 µM), for inactives: at the top dose activity change, negative = inhibition, actives largely listed as inhibitors; recombinant USP1/UAF1, Ub-Rhodamine cleavage fluorescence; O94782; also: potency is read from the fitted curve at half-maximal effect; nearly all actives have a fitted effect of over 60% in size
#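 USP1/UAF1 complex at 1 nM was preincubated with compound for 15 min at room temperature, then Ub-Rho substrate (150nM final) was added. Fluorescence (480/540 nm) was read kinetically, 6 reads every 60 seconds.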
# Tau FP inhib: blocks human tau fibril formation measured by polarization. P10636. K18 P301L tau heparin fibrillization, Alexa594 FP, 6 h. Potency, µM (titrated, usually from 57.7 µM), inactives show top-dose activity, negative = inhibition, usual class: inhibitors. hit rate 0.39% among 280,000. AID 1468; also: potency is read from the fitted curve at half-maximal effect; nearly all actives have a fitted effect of over 55% in size
# Target sequence (P10636 561-689 P618L limits assumed): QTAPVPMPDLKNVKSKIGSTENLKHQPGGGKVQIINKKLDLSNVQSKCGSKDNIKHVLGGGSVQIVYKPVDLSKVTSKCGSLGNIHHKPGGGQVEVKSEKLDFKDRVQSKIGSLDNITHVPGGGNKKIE
#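 Human tau K18 […] P301L fragment, 15 uM unlabeled plus 0.24 uM Alexa 594-labeled tau (final), with compound and 20 uM heparin in 100 mM sodium acetate pH 7; 6 hr at 37 C, then Alexa 594 FP read.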
# Tau fluor counter: counter-screen for tau fibril formation inhibitors. tau K18 P301L Alexa594 fluorescence, heparin fibrillization. Potency, µM (series often up to 57.7 µM), inactives show top-dose activity change, negative = decrease. hit rate 0.93% among 280,000. AID 1463; also: potency is read from the fitted curve at half-maximal effect; nearly all actives have a fitted effect of over 55% in size
#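 Human tau K18 P301L (15 uM unlabeled, 0.24 uM Alexa 594-labeled) in 100 mM sodium acetate pH 7 with 20 uM heparin, 6 hr at 37 C. ThT 30 uM added, 1 hr ambient; Alexa 594 FP and total fluorescence read at 555/632 nm.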
# Tau ThT inhib: blocks human tau fibril formation measured by thioflavin T; P10636; Potency, µM (titrated, usually from 57.4 µM), for the others: at the top dose activity, negative = inhibition, most hits filed as inhibitors; hit rate 2.1% among 270,000; recombinant tau K18 P301L (four-repeat tau fragment), heparin-induced fibrillization, ThT fluorescence; AID 1460; also: potency is read from the fitted curve at half-maximal effect; nearly all actives have a fitted effect of over 55% in size
#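 Heparin-induced fibrillization of the P301L-mutant K18 repeat-domain fragment of human tau was followed by ThT binding in quantitative high-throughput format.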
# Starred values were filed as active, the others as inactive; ? = inconclusive; . = no result shown; [ ] = remark or other dose. In the library only some 2.3% were active in any assay of this set; here they are far more common. Unless noted, calls follow the shape of the dose curve; as a rule, active = well fitted curve in the direction sought with a large enough effect; inconclusive = small, poorly fitted or top-dose-only effect, or another doubt; inactive = no such curve, though single readings can be large; an effect the other way counts as inactive or inconclusive. % is scaled to controls: 0 for no effect and ±100 for the full control effect.
SMILES,Coupling enz,USP1-UAF1 inh,Tau FP inhib,Tau fluor counter,Tau ThT inhib
C=CC[C@H](CC(=O)N(CCO)Cc1ccccc1)C(=O)N[C@@H](COC(=O)[C@@H](CC=C)Cc1ccc(F)cc1)Cc1c[nH]c2ccccc12,.,-14.2%,.,.,.
O=C(Nc1ccccc1)NC1CCS(=O)(=O)C1 (centres undefined),2.1,-14.2%,0.3%,-5.4%,-5.9%
O=C(O)CSCC(=O)Nc1cc(C(F)(F)F)ccc1Cl,7.8,-0.8%,-1.3%,1.7%,-1.3%
CCN(CC)c1cc(C)c2cc(NC(=O)c3ccc(F)cc3Cl)ccc2n1,.,-22.2%,8.5%,?,?
COc1cc(/C=C/c2ccc3c([N+](=O)[O-])cccc3n2)ccc1OCC(=O)O,5.3,-15.9%,-0.7%,-16.4%,3.16µM*
Cn1c2c(c(=O)n(C)c1=O)[C@@]1(C(=O)Nc3ccccc31)C(C#N)=C(N)O2,-50.4*,-16.7%,?,-23.1%,14.1µM*
O=C(Nc1ccc(Nc2ccncc2)cc1)c1ccc([N+](=O)[O-])cc1,1.5,-24.3%,7.4%,-12.8%,?
Nc1ccc(-c2c3ccc(=O)cc-3oc3cc(O)ccc23)c(C(=O)O)c1,.,28.2µM*,.,.,.
Cc1cccc(NC(=S)Nc2cccc(C(F)(F)F)c2)n1,2.8,-1.8%,-11.8%,-12.4%,-0.5%
O=C(Nc1cccc(-c2csc(Nc3ccc(Cl)cc3)n2)c1)c1cccc(C(F)(F)F)c1,-9.4,22.7%,-3.1%,7.94µM*[quencher],12.6µM*
CN=c1scc(C)n1/N=C/c1ccc(O)cc1O,-4.7,-0.3%,11.4%,?,15.8µM*
COc1ccc(Nc2nc(N)c(C(=O)c3ccc(F)cc3)s2)cc1,0.8,-24.7%,.,.,.
O=C(Nc1ccc(-n2ccc(C(F)(F)F)n2)cc1)Nc1cccc(Cl)c1,-0.7,.,3.55µM*,?,13.3%
O=C1c2ccccc2C2=Nc3ccccc3SC(c3ccc(Cl)cc3)C12 (centres undefined),-2.4,-10.9%,-16.7%,?,?
O=C(CSCc1cccc(Br)c1)N=Nc1c(O)[nH]c2ccccc12,.,-10.7%,?,?,?
C/C(=N\NC1=NCCN1)c1ccc(N)c([N+](=O)[O-])c1,-2.7,-2.9%,-5.9%,-27.4%,20µM*
CCOc1ccccc1NC(=O)C(OC(=O)c1ccc(CC)cc1)c1ccccc1 (centres undefined),-2.9,-17.8%,-1.6%,-11.4%,-4.6%
O=C1C2=C(NC(=S)NC2c2ccc(Cl)cc2)NC(c2ccc(Cl)cc2)N1c1ccc(Cl)cc1 (centres undefined),.,-21.3%,?,?,31.6µM*
COc1ccc(Nc2sc(C(=O)c3ccccc3)c(N)c2C(=O)Nc2cc(C)ccc2C)c(OC)c1,.,-17.8%,3.2%,?,?
CCCc1nn2c(=O)cc(COC(=O)c3cccc(NC(=O)COc4ccccc4C)c3)nc2s1,.,?,4.7%,-8.4%,?
Cc1ccc2c(c1)C(c1ccccc1)N(C(=O)Cc1ccc(F)cc1)CC(=O)N2 (centres undefined),.,-19.2%,-4.5%,-19.3%,?
COc1ccc(Cl)cc1Nc1nc(-c2sc(NC(=O)c3ccco3)nc2C)cs1,0.2,-11.5%,16.4%,?,?
CC(/C=N/Nc1nnc(C)c(=O)[nH]1)=C\c1ccccc1,-14.3,9.0%,-2.0%,-2.1%,2.0%
Cc1ccc(Nc2c(-c3ccccc3O)nc3cc(C)ccn23)cc1,.,-19.8%,?,?,?
CCSC1=NC(=O)/C(=C2/C=Cc3ccccc3N2CC)S1,-1.6,-20.8%,17.4%,?,7.08µM*
SMILES,Coupling enz,USP1-UAF1 inh,Tau FP inhib,Tau fluor counter,Tau ThT inhib
COc1ccc(Nc2nc(N)c([N+](=O)[O-])c(NCc3ccccc3)n2)cc1,2.8,-20.7%,-3.9%,14.1µM*[quencher],?
O=C(NC1CCCC1)c1sc(=S)n2c1[nH]c(=O)c1ccccc12,2.4,-18.7%,11.5%,?,15.8µM*
Cn1cc(/C=C2\SC(=S)N(NC(=O)c3ccccc3Cl)C2=O)c2ccccc21,-12.4,?,-19.0%,-22.7%,1.12µM*
O=[N+]([O-])c1ccc(N2CCN(S(=O)(=O)c3ccc4ccccc4c3)CC2)cc1NCC1CCCO1 (centres undefined),-1.3,-19.2%,-5.5%,?,?
CC(/C=C1\SC(=S)N(CCCC(=O)Nc2ccc(C(=O)O)cc2)C1=O)=C\c1ccccc1,-0.8,-26.0%,-12.4%,-14.1%,14.1µM*
COc1ccc(-n2c(N)c(C#N)c3ccc([N+](=O)[O-])cc3c2=O)cc1,-41.6*,-13.0%,3.5%,-10.3%,-11.0%
O=C1[C@@H]2[C@H]3[C@H](O)[C@H](O)C/C(=N/OC[C@@H](O)COCc4ccco4)[C@H]3CC[C@H]2C(=O)N1c1ccc(F)cc1F,-30.4*,.,-1.4%[11.6 µM],-1.6%[11.6 µM],-6.8%[11.5 µM]
CSc1ccc(N=Nc2c(C)[nH]n(C)c2=O)cc1,1.5,-26.4%,-2.0%,-7.8%,8.91µM*
CC1=CC(=O)Nc2ccccc2S1,.,22.4µM*,.,.,.
COn1c(SCc2ccc(C)cc2C)nc2ccccc2c1=O,0.4,?,-13.6%,-18.8%,?
Cn1c(=O)c(S(=O)C2CCCCC2)c(O)c2ccccc21 (centres undefined),.,-13.4%,.,.,.
Cc1nnc(C)n1/N=C/c1cc(Br)cc(Br)c1O,-6.0,-18.9%,-11.6%,-11.5%,11.2µM*
COC(=O)c1ccc2c(c1O)C(=O)c1ccccc1C2=O,-44.5*,-22.5%,-3.2%,?,5.62µM*
CC1=NN(c2ccccc2)C(=O)/C1=C/c1c(O)n(-c2ccc(F)c(Cl)c2)[nH]c1=O,0.0,-15.7%,?,?,5.01µM*
COc1ccc(Nc2nc(N3CCOCC3)nc(N3CCOCC3)n2)c(OC)c1,-1.2,-11.6%,.,.,.
Cc1cc(C)n2[nH]c(=O)c(N=Nc3cccc(Cl)c3)c2n1,1.2,-0.3%,2.2%,-8.4%,?
CCCc1cc(=O)[nH]c(SCC(=O)Nc2cccc(S(=O)(=O)N3CCOCC3)c2)n1,.,-15.3%,.,.,.
CC(=O)c1ccc(NC(=O)CN2C(=O)/C(=C/C=C/c3ccccc3)SC2=S)cc1,2.9,-10.7%,0.7%,?,?
O=C1S/C(=C\c2ccc(N3CCOCC3)o2)C(=O)N1c1ccccc1,-43.3*,28.2µM*,?,-23.7%,11.2µM*
COc1cc(C2N(c3ccccc3)CCN2c2ccccc2)cc(OC)c1OC,-36.4*,-6.5%,-3.3%,-15.9%,?
Clc1cccc(CNCCCSc2nnnn2-c2ccccc2)c1,.,-17.8%,-5.0%,-9.2%,2.0%
CCOc1ccc(N=Nc2c(=O)[nH]n3c(=O)c4c([nH]c23)CCCC4)cc1,1.7,-24.7%,-6.1%,?,1.78µM*
CCOc1cc(/C=C(\C#N)c2[nH]nc(N)c2C#N)ccc1O,-8.0,-21.0%,-3.1%,?,14.1µM*
COC(=O)c1ccc(Cn2cnc3cnccc32)cc1,0.0,3.4%,.,.,.
CC(=O)c1ccc(NC(=O)C2CCC(CNS(=O)(=O)c3ccc(Br)s3)CC2)cc1 (centres undefined),.,-13.5%,-17.0%,-14.0%,?
